Structures are written as SMILES. Values without a mark were called inactive. Calls of active or inactive are those of the source.

This assay is described as follows: basal S. cerevisiae growth modulation, no modifier, primary screen, OD600, strain BY4716, 24 h, basal condition (AID 1173). The following applies: OD600, 24 h, higher = more signal, called active from +8 up or from −8 down.
`COc1cc2c(cc1O)C(c1cccs1)N(Cc1sc3ccccc3c1Cl)CC2` (stereo not given): the z-score was -1.41.
The figure for `CC(C)(C)OC(=O)CC[C@]12N=C(c3ccc(OCCCO)cc3)O[C@H]1c1ccccc1N(Cc1ccccc1)C2=O` is 0.342; for `O=C1C2C=CC(C(O)c3ccc(I)cc3)N(Nc3ccccc3)C2C(=O)N1c1ccccc1` (stereo not given) it is -2.16; for `C=CCN1C(=O)[C@@]2(O[C@@H](CCO)[C@H]([Si](C)(C)c3ccc(OC)cc3)[C@H]2C)c2cc(N3CCOC3=O)ccc21` it is 1.07.
Then `CCOC(=O)C1=C[C@@H](C(C)(C)C)N(S(=O)(=O)c2ccc(C)cc2)[C@H]1c1cccc(Cl)c1`, with 2.15; and `CO[C@H]1O[C@H](CO)[C@@H](OC(=O)Nc2cccc(F)c2)[C@H](OC(=O)Nc2ccccc2-c2ccccc2)[C@H]1OC(=O)Nc1ccccc1-c1ccccc1`, with 0.748; and `COCC(=C=CC[C@@H](O)c1ccc(OCCO)cc1)CCO`, with -0.896.
The figure for `C=CCC(OC(C)=O)[C@@H]1[C@@H](N(Cc2ccc(-c3cccc(C(F)(F)F)c3)o2)C(=O)Cc2ccc(OC)cc2)c2cc(OCCCO)ccc2N1C(=O)Cc1ccc2ccccc2c1` (stereo not given in full) is -0.753.
As to `CN1C(=O)[C@@H]2[C@@H](CC(COc3ccccc3)=C([C@H](O)CCc3ccccc3)[C@@H]2CO)C1=O`, the z-score was -3.31.
In the case of `COc1cc(NN2C(C(O)C3CCCCC3)C=CC3C(=O)N(C)C(=O)C32)cc(OC)c1OC` (stereo not given), the z-score was 1.28.
Then `C=CCC(OC(C)=O)[C@@H]1[C@@H](N(Cc2cccc3ccccc23)C(=O)c2ccc(-c3ccccc3)cc2)c2cc(OCCCO)ccc2N1C(=O)c1ccc(-c2ccccc2)cc1` (stereo not given in full), with -0.166.
Then `[N-]=[N+]=NCc1ccccc1C[C@@]1(C(=O)N2CCCCC2)N=C(c2ccc(OCCCO)cc2)O[C@@H]1c1ccccc1CN=[N+]=[N-]`, with 0.069; and `COC(=O)[C@@]1(Cc2ccc(OC)cc2)[C@H]2c3cc(C(=O)N4CCCC4)n(Cc4ccc(S(C)(=O)=O)cc4)c3C[C@H]2CN1C(=O)c1ccccc1`, with 0.63.
The figure for `CCOC(=O)C[C@H]1[C@H](OC(=O)c2ccc(C(=O)c3ccccc3)cc2)[C@@H](NC(=O)CC(C)C)c2cc(OCCCO)ccc2N1C(=O)Cc1ccc(OC)cc1` is -0.316; for `O=C1C2C=CC(C(O)c3ccco3)N(Nc3ccccc3)C2C(=O)N1c1ccccc1` (stereo not given) it is -0.633.
For `Cc1ccc(F)cc1S(=O)(=O)N[C@@H]1CCN(Cc2cccc3[nH]ccc23)C1`, the z-score was -2.03.
The figure for `CCOC(=O)C1=C[C@@H](c2ccccc2)N(S(=O)(=O)c2ccc(C)cc2)[C@H]1c1ccccc1` is 0.779.
The figure for `COCCOC(=O)N1C(=O)[C@@]2(c3cc(C#CCC(C(=O)OC)C(=O)OC)ccc31)[C@H](c1ccc(OCCO)cc1)N1[C@H](c3ccccc3)[C@H](c3ccccc3)OC(=O)[C@H]1[C@@H]2C(=O)Nc1nc2ccccc2s1` is 1.05.
Consider `COC(=O)[C@@]1(Cc2ccccc2CN=[N+]=[N-])N=C(c2ccc(OCCCO)cc2)O[C@H]1c1ccccc1`, for which the z-score was 0.797.
Then `COC(=O)C(CC#Cc1ccc2c(c1)[C@]1(C(=O)N2)[C@H](c2ccc(OCCO)cc2)N2[C@H](c3ccccc3)[C@H](c3ccccc3)OC(=O)[C@H]2[C@@H]1C(=O)N1CCN(c2ncccn2)CC1)C(=O)OC`, with 1.96; and `CCCCCCCCCCC(O)C1C=CC2C(=O)N(C)C(=O)C2N1Nc1cc(OC)c(OC)c(OC)c1` (stereo not given), with -1.36; and `C=CCC(OC(C)=O)[C@@H]1[C@@H](N(Cc2ccc(-c3ccccc3)cc2)C(=O)c2ccc(C)cc2)c2cc(OCCCO)ccc2N1C(=O)Cc1ccc2ccccc2c1` (stereo not given in full), with -0.516.
Then `Cc1cccc([C@H]2C[C@H]3C(Br)=C[C@@H]2C(=O)[C@]32CO2)c1`, with -12.1 (active); and `O=C(O)[C@H]1C[C@H]2C(=O)N[C@@H](Cc3ccccc3)C(=O)N2[C@H]1c1cccc(OCCO)c1`, with -1.46.
Then `Cc1cccc([C@H]2C[C@H]3C(I)=C[C@@H]2C(=O)[C@]32CO2)c1`, with -10.5 (active); and `COc1cc(NN2C(C(O)c3ccc(I)cc3)C=CC3C(=O)N(c4ccccc4)C(=O)C32)cc(OC)c1OC` (stereo not given), with 0.645; and `CCN(CC)c1ccc(N2CC=CC34O[C@@H]5/C=C\CCC(C)OC(=O)C5[C@H]3C(=O)N(C(C)CO)[C@@H]4C2=O)cc1` (stereo not given in full), with -0.893.
As to `C=CC[C@H](OC(=O)Nc1ccc(SC)cc1)c1ccc(OCCO)cc1`, the z-score was -3.71.
Then `COCCOC(=O)N1C(=O)[C@@]2(c3cc(C#CCCO)ccc31)[C@H](c1ccccc1OCCO)N1[C@H](c3ccccc3)[C@H](c3ccccc3)OC(=O)[C@H]1[C@@H]2C(=O)N1CCCCCCC1`, with 0.971.
Then `CC(C)C(=C=CC[C@H](O)c1cccc(OCCO)c1)CCO`, with -1.47.
Then `CCCCNC(=O)c1ccc(C#C[Si](C(C)C)(C(C)C)C(C)C)c(OC(C)=O)c1`, with -0.152; and `C[C@@]12COC[C@]13C=C(Br)[C@H](C2)[C@@]1(CO1)C3=O`, with -1.38; and `CC(C)[C@H]1NC(=O)[C@@]23C(=O)N[C@@H](Cc4ccccc4)C2[C@H](C)[C@@]2(C)O[C@H]2C3/C=C/CCC/C=C/CNC(=O)[C@H](Cc2ccccc2)NC1=O` (stereo not given in full), with -1.76.
For `COCCCNC(=O)[C@@]1(Sc2ccc(C)cc2)CC(=O)N(C(C)C)[C@@H]1c1ccc(CO)cc1I`, the z-score is -3.22.
Then `CN(C)CCCCNC(=O)[C@H]1C[C@H]2C(=O)N[C@@H](CCCC[N+](C)(C)C)C(=O)N2[C@H]1c1ccc(O)cc1`, with -0.0503.

The values above are taken from PubChem BioAssay.
